# Test results: PubChem BioAssay (NCATS)
# Records with an inconclusive call do not appear. Where a call stands in place of a potency, no number is given. Active and inactive are the calls of the source. Unless noted, calls follow the shape of the dose curve; as a rule, active = well fitted inhibition curve with a large enough effect; inconclusive = small, poorly fitted or top-dose-only effect; inactive = flat fitted curve, though single readings scatter.
# How the values were obtained:
# [1] = qHTS drug screen for cell cycle checkpoint inhibitors in PARPi-resistant BRCA-mutant ovarian cancer cell lines. (AID 1963452; calls by dose curve); settings: PEO1/OlaR viability, CellTiter-Glo luminescence, 96 h, stronger effect = lower value
# How it was run: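 PEO1, PEO4 and PEO1/OlaR ovarian cancer cells, 600 per well, exposed 96 h at 37C to a dilution series. Viability read by CellTiter-Glo luminescence, normalized to DMSO and empty wells; activity summarized as Z-AUC.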
# [2] = qHTS profiling for inhibitors of Plasmodium falciparum proliferation (AID 504749); also: nearly all actives have a fitted effect of over 60% in size; also: potency is read from the fitted curve at half-maximal effect; settings: P. falciparum in erythrocytes, SYBR Green DNA, 72 h
# How it was run: (§1)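 In a 72 h erythrocytic culture (37 C, humidified, 5% CO2) at 2.5% hematocrit and 0.3% starting parasitemia, compounds were tested; SYBR Green I in detergent lysis buffer stained parasite DNA overnight.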
# [3] = test system: 3D7; experiment: as above; settings: P. falciparum in erythrocytes, SYBR Green DNA, 72 h; series mostly up to 28.7 µM
# How it was run: as §1
# [4] = test system: 7G8; experiment: as above; settings: P. falciparum in erythrocytes, SYBR Green DNA, 72 h; series mostly up to 28.7 µM
# How it was run: as §1
# [5] = test system: AA1029; experiment: as above; settings: P. falciparum in erythrocytes, SYBR Green DNA, 72 h; series mostly up to 28.7 µM
# How it was run: as §1
# [6] = test system: AS120; experiment: as above; settings: P. falciparum in erythrocytes, SYBR Green DNA, 72 h; series mostly up to 28.7 µM
# How it was run: as §1
# [7] = test system: ATS189; experiment: as above; settings: P. falciparum in erythrocytes, SYBR Green DNA, 72 h; series mostly up to 28.7 µM
# How it was run: as §1
# [8] = test system: ATS95; experiment: as above; settings: P. falciparum in erythrocytes, SYBR Green DNA, 72 h; series mostly up to 28.7 µM
# How it was run: as §1
# [9] = test system: C2A; experiment: as above; settings: P. falciparum in erythrocytes, SYBR Green DNA, 72 h; series mostly up to 28.7 µM
# How it was run: as §1
# [10] = test system: CP185; experiment: as above; settings: P. falciparum in erythrocytes, SYBR Green DNA, 72 h; series mostly up to 28.7 µM
# How it was run: as §1
# [11] = test system: CP191; experiment: as above; settings: P. falciparum in erythrocytes, SYBR Green DNA, 72 h; series mostly up to 28.7 µM
# How it was run: as §1
# [12] = test system: CP192; experiment: as above; settings: P. falciparum in erythrocytes, SYBR Green DNA, 72 h; series mostly up to 28.7 µM
# How it was run: as §1
# [13] = test system: CP194; experiment: as above; settings: P. falciparum in erythrocytes, SYBR Green DNA, 72 h; series mostly up to 28.7 µM
# How it was run: as §1
# [14] = test system: CP201; experiment: as above; settings: P. falciparum in erythrocytes, SYBR Green DNA, 72 h; series mostly up to 28.7 µM
# How it was run: as §1
# [15] = test system: CP211; experiment: as above; settings: P. falciparum in erythrocytes, SYBR Green DNA, 72 h; series mostly up to 28.7 µM
# How it was run: as §1
# [16] = test system: CP203; experiment: as above; settings: P. falciparum in erythrocytes, SYBR Green DNA, 72 h; series mostly up to 28.7 µM
# How it was run: as §1
# [17] = qHTS for identification of novel therapeutic agents for treatment of microphthalmiaassociated transcription factor (MiT) renal cell carcinoma (RCC) (AID 1963991); settings: CellTiter-Glo, 48 h, stronger effect = lower value
# How it was run: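 Three TFE3-fusion RCC lines (UOK109, UOK124, UOK145), 500 cells/well in complete medium, were treated with MIPE 4.0 compounds for 48 hours at 37 C. Viability was by CellTiter-Glo luminescence, normalized to DMSO (100%) and empty wells (0%); curves fitted over 11 concentrations.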
# [18] = measured here: PEO1 parental Z-AUC
# [19] = at 12.8 µM (top of the series), parasite line A
# [20] = at 12.8 µM (top of the series), parasite line B
# [21] = at 28.7 µM (top of the series), parasite line A
# [22] = at 28.7 µM (top of the series), parasite line B
# [23] = TFE3-RCC UOK109 viability, measured here: UOK109 Z-AUC
# [24] = TFE3-RCC viability, measured here: UOK124 Z-AUC
# [25] = TFE3-RCC viability, measured here: UOK145 Z-AUC
structure (smiles),measurement,setting,value
CN(C)c1nc(N(C)C)nc(N(C)C)n1,Z-AUC,[1],1.32 (inactive)
same,Z-AUC,[1]; [18],0.778
same,Z-AUC,[1]; measured here: PEO4 Z-AUC,0.807
same,"activity, negative = inhibition",[2]; [19],7.93% (inactive)
same,"activity, negative = inhibition",[2]; [20],-1.03% (inactive)
same,Potency,[3],inactive
same,Potency,[4],inactive
same,Potency,[5],inactive
same,Potency,[6],inactive
same,Potency,[7],inactive
same,Potency,[8],inactive
same,Potency,[9],inactive
same,Potency,[10],inactive
same,Potency,[11],inactive
same,Potency,[12],inactive
same,Potency,[13],inactive
same,Potency,[14],inactive
same,Potency,[15],inactive
Cn1cnc2c1c(=O)[nH]c(=O)n2C,Z-AUC,[1],-0.393 (inactive)
same,Z-AUC,[1]; [18],-0.653
same,Z-AUC,[1]; measured here: PEO4 Z-AUC,-0.709
same,"activity, negative = inhibition",[2]; [21],1.87% (inactive)
same,"activity, negative = inhibition",[2]; [22],-0.248% (inactive)
same,Potency,[3],inactive
same,Potency,[4],inactive
same,Potency,[5],inactive
same,Potency,[6],inactive
same,Potency,[7],inactive
same,Potency,[8],inactive
same,Potency,[9],inactive
same,Potency,[10],inactive
same,Potency,[11],inactive
same,Potency,[12],inactive
same,Potency,[13],inactive
same,Potency,[14],inactive
same,Potency,[15],inactive
COc1ccc2[nH]cc(CCNC(C)=O)c2c1,Z-AUC,[1],1.13 (inactive)
same,Z-AUC,[1]; [18],1.56
same,Z-AUC,[1]; measured here: PEO4 Z-AUC,1.13
same,"activity, negative = inhibition",[2]; [21],6.49% (inactive)
same,"activity, negative = inhibition",[2]; [22],12.1% (inactive)
same,Potency,[3],inactive
same,Potency,[4],inactive
same,Potency,[5],inactive
same,Potency,[6],inactive
same,Potency,[7],inactive
same,Potency,[8],inactive
same,Potency,[9],inactive
same,Potency,[10],inactive
same,Potency,[11],inactive
same,Potency,[12],inactive
same,Potency,[13],inactive
same,Potency,[14],inactive
same,Potency,[16],inactive
same,Potency,[15],inactive
CS(=O)(=O)CCNCc1ccc(-c2ccc3ncnc(Nc4ccc(OCc5cccc(F)c5)c(Cl)c4)c3c2)o1,Z-AUC,[1],0.292 (inactive)
same,Z-AUC,[1]; [18],0.248
same,Z-AUC,[1]; measured here: PEO4 Z-AUC,0.473
same,"activity, negative = inhibition",[2]; [21],6.38% (inactive)
same,"activity, negative = inhibition",[2]; [22],-5.13% (inactive)
same,Potency,[3],inactive
same,Potency,[4],inactive
same,Potency,[5],inactive
same,Potency,[6],inactive
same,Potency,[7],inactive
same,Potency,[8],inactive
same,Potency,[9],inactive
same,Potency,[10],inactive
same,Potency,[11],inactive
same,Potency,[12],inactive
same,Potency,[13],inactive
same,Potency,[14],inactive
same,Potency,[15],inactive
Nc1c2c(nc3ccccc13)CCCC2,Z-AUC,[1],1.3 (inactive)
same,Z-AUC,[1]; [18],1.74
same,Z-AUC,[1]; measured here: PEO4 Z-AUC,1.21
same,z-score,[17]; [23],1.01
same,z-score,[17]; [24],0.33
same,z-score,[17]; [25],1.46
same,Potency,[9],inactive
same,Potency,[14],inactive
CCC1(c2ccccc2)C(=O)NCNC1=O,Z-AUC,[1],1.12 (inactive)
same,Z-AUC,[1]; [18],0.974
same,Z-AUC,[1]; measured here: PEO4 Z-AUC,1.04
same,"activity, negative = inhibition",[2]; [21],6.87% (inactive)
same,"activity, negative = inhibition",[2]; [22],11.7% (inactive)
same,Potency,[3],inactive
same,Potency,[4],inactive
same,Potency,[5],inactive
same,Potency,[6],inactive
same,Potency,[7],inactive
same,Potency,[8],inactive
same,Potency,[9],inactive
same,Potency,[10],inactive
same,Potency,[11],inactive
same,Potency,[12],inactive
same,Potency,[13],inactive
same,Potency,[14],inactive
same,Potency,[15],inactive
CCCNCC(O)COc1ccccc1C(=O)CCc1ccccc1 (stereo not drawn),Z-AUC,[1],0.52 (inactive)
same,Z-AUC,[1]; [18],0.498
same,Z-AUC,[1]; measured here: PEO4 Z-AUC,0.0881
same,Potency,[2]; parasite line A,1000 nM (active)
same,Potency,[2]; parasite line B,355 nM (active)
same,Potency,[3],2000 nM (active)
same,Potency,[4],251 nM (active)
same,Potency,[5],631 nM (active)
same,Potency,[6],316 nM (active)
same,Potency,[7],891 nM (active)
same,Potency,[8],631 nM (active)
same,Potency,[9],1780 nM (active)
same,Potency,[10],1260 nM (active)
same,Potency,[11],1260 nM (active)
same,Potency,[12],2130 nM (active)
same,Potency,[13],3380 nM (active)
same,Potency,[14],6750 nM (active)
same,Potency,[16],1690 nM (active)
same,Potency,[15],4780 nM (active)
CCOC(=O)Nc1ccc(NCc2ccc(F)cc2)nc1N,Z-AUC,[1],-0.444 (inactive)
same,Z-AUC,[1]; [18],-0.223
same,Z-AUC,[1]; measured here: PEO4 Z-AUC,-0.051
same,z-score,[17]; [23],0.955
same,z-score,[17]; [24],0.938
same,z-score,[17]; [25],0.317
same,Potency,[2]; parasite line A,7940 nM (active)
same,Potency,[2]; parasite line B,12600 nM (active)
same,Potency,[3],7940 nM (active)
same,Potency,[4],10000 nM (active)
same,Potency,[5],11200 nM (active)
same,Potency,[6],12600 nM (active)
same,Potency,[7],10000 nM (active)
same,Potency,[11],11200 nM (active)
Clc1ccc2nsnc2c1NC1=NCCN1,Z-AUC,[1],1.68 (inactive)
same,Z-AUC,[1]; [18],1.11
same,Z-AUC,[1]; measured here: PEO4 Z-AUC,1.24
same,"activity, negative = inhibition",[2]; [21],6.78% (inactive)
same,"activity, negative = inhibition",[2]; [22],-11.1% (inactive)
same,Potency,[3],inactive
same,Potency,[4],inactive
same,Potency,[5],inactive
same,Potency,[6],inactive
same,Potency,[7],inactive
same,Potency,[8],inactive
same,Potency,[9],inactive
same,Potency,[10],inactive
same,Potency,[11],inactive
same,Potency,[12],inactive
same,Potency,[13],inactive
same,Potency,[14],inactive
same,Potency,[15],inactive
Cc1cnc(C(=O)NCCc2ccc(S(=O)(=O)NC(=O)NC3CCCCC3)cc2)cn1,Z-AUC,[1],0.935 (inactive)
same,Z-AUC,[1]; [18],0.686
same,Z-AUC,[1]; measured here: PEO4 Z-AUC,0.444
same,"activity, negative = inhibition",[2]; [21],8.33% (inactive)
same,"activity, negative = inhibition",[2]; [22],4.07% (inactive)
same,Potency,[3],inactive
same,Potency,[4],inactive
same,Potency,[5],inactive
same,Potency,[6],inactive
same,Potency,[7],inactive
same,Potency,[8],inactive
same,Potency,[9],inactive
same,Potency,[10],inactive
same,Potency,[11],inactive
same,Potency,[12],inactive
same,Potency,[13],inactive
same,Potency,[14],inactive
same,Potency,[16],inactive
same,Potency,[15],inactive
COc1cc2c(c(OC)c1OC)-c1ccc(OC)c(=O)cc1[C@@H](NC(C)=O)CC2,Z-AUC,[1],-0.869 (inactive)
same,Z-AUC,[1]; [18],-1.12
same,Z-AUC,[1]; measured here: PEO4 Z-AUC,-1.62
same,"activity, negative = inhibition",[2]; [21],-2.78% (inactive)
same,"activity, negative = inhibition",[2]; [22],6.74% (inactive)
same,Potency,[3],inactive
same,Potency,[4],inactive
same,Potency,[5],inactive
same,Potency,[6],inactive
same,Potency,[7],inactive
same,Potency,[8],inactive
same,Potency,[9],inactive
same,Potency,[10],inactive
same,Potency,[11],inactive
same,Potency,[12],inactive
same,Potency,[13],inactive
same,Potency,[14],inactive
same,Potency,[16],inactive
same,Potency,[15],inactive
CS(=O)(=O)Nc1ccc([N+](=O)[O-])cc1Oc1ccccc1,Z-AUC,[1],1.34 (inactive)
same,Z-AUC,[1]; [18],1.22
same,Z-AUC,[1]; measured here: PEO4 Z-AUC,1.35
same,z-score,[17]; [23],1.08
same,z-score,[17]; [24],0.234
same,z-score,[17]; [25],0.487
same,"activity, negative = inhibition",[2]; [19],15.2% (inactive)
same,"activity, negative = inhibition",[2]; [20],9.68% (inactive)
same,Potency,[3],inactive
same,Potency,[4],inactive
same,Potency,[5],inactive
same,Potency,[6],inactive
same,Potency,[7],inactive
same,Potency,[8],inactive
same,Potency,[9],inactive
same,Potency,[10],inactive
same,Potency,[11],inactive
same,Potency,[12],inactive
same,Potency,[13],inactive
same,Potency,[14],inactive
same,Potency,[15],inactive
CNCCCC12CCC(c3ccccc31)c1ccccc12,Z-AUC,[1],-0.42 (inactive)
same,Z-AUC,[1]; [18],0.397
same,Z-AUC,[1]; measured here: PEO4 Z-AUC,0.261
same,"activity, negative = inhibition",[2]; [21],0.742% (inactive)
same,"activity, negative = inhibition",[2]; [22],-2.12% (inactive)
same,Potency,[3],inactive
same,Potency,[4],10000 nM (active)
same,Potency,[5],inactive
same,Potency,[6],inactive
same,Potency,[7],inactive
same,Potency,[9],inactive
same,Potency,[10],inactive
same,Potency,[12],inactive
same,Potency,[14],inactive
